Laboratory results taken from PubChem BioAssay AID1159580 (chemical genetic matrix, 2015).
The campaign covered roughly 5,500 compounds. About 2,000 (36%) were called active. About 18% were inconclusive and are not listed. Rule as the data show it: active = normalized growth mostly below about 0.91 (no sharp cut-off); inconclusive = no clear call, values can overlap the other calls; inactive = mostly above about 0.92. This is one part of the list.

Test: chemical genetic growth profiling, strain panel (AID 1159580);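 also: tested at 20 µM; growth read once vehicle control cultures reached saturation at 30 °C; 1 = growth at the plate median or of vehicle wells; lower values mean less growth of the strain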
Settings: growth OD

Measured: normalized growth

CC12CCC3C(CC=C4CC(O)CCC43C)C1CCC2=O (stereo not drawn)
active: S. cerevisiae deletion strains, locus YAL021C, strain ccr4, hits give low values 0.838 | S. cerevisiae deletion strains, locus YAL026C, strain drs2, hits give low values 0.582 | S. cerevisiae deletion strains, locus YAL030W, strain snc1, hits give low values 0.927 | S. cerevisiae deletion strains, locus YBR009C, strain hhf1, hits give low values 0.834 | S. cerevisiae deletion strains, locus YBR021W, strain FUR4, hits give low values 0.752 | S. cerevisiae deletion strains, locus YBR279W, strain paf1, hits give low values 0.876 | S. cerevisiae deletion strains, locus YCL011C, strain gbp2, hits give low values 0.886 | S. cerevisiae deletion strains, locus YCL016C, strain dcc1, hits give low values 0.9 | S. cerevisiae deletion strains, locus YCL029C, strain bik1, hits give low values 0.904 | S. cerevisiae deletion strains, locus YDL035C, strain GPR1, hits give low values 0.787 | S. cerevisiae deletion strains, locus YDL074C, strain BRE1, hits give low values 0.778 | S. cerevisiae deletion strains, locus YDL134C, strain PPH21, hits give low values 0.85 | S. cerevisiae deletion strains, locus YDR137W, strain rgp1, hits give low values 0.473 | S. cerevisiae deletion strains, locus YDR162C, strain NBP2, hits give low values 0.828 | S. cerevisiae deletion strains, locus YDR195W, strain ref2 1.54 [resistant] | S. cerevisiae deletion strains, locus YDR318W, strain mcm21, hits give low values 0.886 | S. cerevisiae deletion strains, locus YDR392W, strain spt3, hits give low values 0.234 | S. cerevisiae deletion strains, locus YDR502C, strain sam2, hits give low values 0.879 | S. cerevisiae deletion strains, locus YEL003W, strain gim4, hits give low values 0.88 | S. cerevisiae deletion strains, locus YER015W, strain faa2, hits give low values 0.869 | S. cerevisiae deletion strains, locus YER155C, strain BEM2 (second series), hits give low values 0.84 | S. cerevisiae deletion strains, locus YFR010W, strain ubp6, hits give low values 0.891 | S. cerevisiae deletion strains, locus YGL086W, strain mad1, hits give low values 0.888 | S. cerevisiae deletion strains, locus YGL173C, strain kem1, hits give low values 0.879 | S. cerevisiae deletion strains, locus YGL248W, strain PDE1, hits give low values 0.857 | S. cerevisiae deletion strains, locus YGL253W, strain hxk2, hits give low values 0.791 | S. cerevisiae deletion strains, locus YGR135W, strain pre9, hits give low values 0.871 | S. cerevisiae deletion strains, locus YGR252W, strain gcn5, hits give low values 0.62 | S. cerevisiae deletion strains, locus YHR027C, strain rpn1, hits give low values 0.895 | S. cerevisiae deletion strains, locus YHR129C, strain ARP1, hits give low values 0.905 | S. cerevisiae deletion strains, locus YHR142W, strain chs7, hits give low values 0.768 | S. cerevisiae deletion strains, locus YIL066C, strain RNR3, hits give low values 0.823 | S. cerevisiae deletion strains, locus YJL095W, strain BCK1 (second series), hits give low values 0.825 | S. cerevisiae deletion strains, locus YJL095W, strain BCK1, hits give low values 0.655 | S. cerevisiae deletion strains, locus YJL129C, strain trk1, hits give low values 0.801 | S. cerevisiae deletion strains, locus YJL164C, strain tpk1, hits give low values 0.845 | S. cerevisiae deletion strains, locus YJL166W, strain qcr8, hits give low values 0.813 | S. cerevisiae deletion strains, locus YKL009W, strain mrt4, hits give low values 0.868 | S. cerevisiae deletion strains, locus YKL160W, strain elf1, hits give low values 0.858 | S. cerevisiae deletion strains, locus YLL001W, strain dnm1, hits give low values 0.902 | S. cerevisiae deletion strains, locus YLL026W, hits give low values 0.88 | S. cerevisiae deletion strains, locus YLR027C, strain aat2, hits give low values 0.849 | S. cerevisiae deletion strains, locus YLR039C, strain RIC1, hits give low values 0.516 | S. cerevisiae deletion strains, locus YLR221C, strain rsa3, hits give low values 0.779 | S. cerevisiae deletion strains, locus YLR262C, strain YPT6 (second series), hits give low values 0.441 | S. cerevisiae deletion strains, locus YLR268W, strain sec22, hits give low values 0.882 | S. cerevisiae deletion strains, locus YLR320W, strain mms22, hits give low values 0.429 | S. cerevisiae deletion strains, locus YLR342W, strain FKS1 (second series), hits give low values 0.781 | S. cerevisiae deletion strains, locus YLR418C, strain cdc73, hits give low values 0.766 | S. cerevisiae deletion strains, locus YML032C, strain rad52, hits give low values 0.855 | S. cerevisiae deletion strains, locus YMR058W, strain fet3, hits give low values 0.885 | S. cerevisiae deletion strains, locus YMR205C, strain PFK2, hits give low values 0.811 | S. cerevisiae deletion strains, locus YNL071W, strain lat1, hits give low values 0.513 | S. cerevisiae deletion strains, locus YNL209W, strain ssb2, hits give low values 0.927 | S. cerevisiae deletion strains, locus YNL248C, strain rpa49, hits give low values 0.777 | S. cerevisiae deletion strains, locus YNL307C, strain MCK1, hits give low values 0.707 | S. cerevisiae deletion strains, locus YNL322C, strain KRE1, hits give low values 0.924 | S. cerevisiae deletion strains, locus YNR052C, strain pop2, hits give low values 0.861 | S. cerevisiae deletion strains, locus YOL147C, strain pex11, hits give low values 0.91 | S. cerevisiae deletion strains, locus YOR001W, strain rrp6, hits give low values 0.8 | S. cerevisiae deletion strains, locus YOR070C, strain gyp1, hits give low values 0.81 | S. cerevisiae deletion strains, locus YOR083W, strain WHI5, hits give low values 0.86 | S. cerevisiae deletion strains, locus YOR184W, strain ser1, hits give low values 0.694 | S. cerevisiae deletion strains, locus YOR270C, strain vph1, hits give low values 0.578 | S. cerevisiae deletion strains, locus YOR290C, strain snf2, hits give low values 0.848 | S. cerevisiae deletion strains, locus YPL051W, strain arl3, hits give low values 0.861 | S. cerevisiae deletion strains, locus YPL078C, strain atp4, hits give low values 0.864 | S. cerevisiae deletion strains, locus YPL106C, strain sse1, hits give low values 1.27 [resistant] | S. cerevisiae deletion strains, locus YPR163C, strain tif3, hits give low values 0.893 | S. cerevisiae deletion strains, strain wtn01, hits give low values 0.854 | S. cerevisiae strains, strain wild type, hits give low values 0.877
inactive: S. cerevisiae deletion strains, locus YAL013W, strain DEP1, hits give low values 0.948 | S. cerevisiae deletion strains, locus YBL061C, strain skt5, hits give low values 0.936 | S. cerevisiae deletion strains, locus YBR023C, strain chs3, hits give low values 0.933 | S. cerevisiae deletion strains, locus YBR171W, strain sec66, hits give low values 0.978 | S. cerevisiae deletion strains, locus YBR229C, strain ROT2, hits give low values 1.02 | S. cerevisiae deletion strains, locus YBR231C, strain swc5, hits give low values 0.926 | S. cerevisiae deletion strains, locus YCL069W, strain vba3, hits give low values 0.94 | S. cerevisiae deletion strains, locus YCR088W, strain abp1, hits give low values 1.02 | S. cerevisiae deletion strains, locus YDL005C, strain med2, hits give low values 0.995 | S. cerevisiae deletion strains, locus YDL040C, strain nat1, hits give low values 1.02 | S. cerevisiae deletion strains, locus YDL101C, strain DUN1, hits give low values 0.994 | S. cerevisiae deletion strains, locus YDL185W, strain tfp1, hits give low values 1.04 | S. cerevisiae deletion strains, locus YDL192W, strain arf1, hits give low values 0.934 | S. cerevisiae deletion strains, locus YDR001C, strain nth1, hits give low values 1.03 | S. cerevisiae deletion strains, locus YDR069C, strain doa4, hits give low values 0.945 | S. cerevisiae deletion strains, locus YDR101C, strain arx1, hits give low values 0.955 | S. cerevisiae deletion strains, locus YDR159W, strain sac3, hits give low values 0.916 | S. cerevisiae deletion strains, locus YDR297W, strain sur2, hits give low values 0.95 | S. cerevisiae deletion strains, locus YDR334W, strain swr1, hits give low values 1.04 | S. cerevisiae deletion strains, locus YDR335W, strain msn5, hits give low values 0.961 | S. cerevisiae deletion strains, locus YDR388W, hits give low values 1.02 | S. cerevisiae deletion strains, locus YEL037C, strain rad23, hits give low values 1 | S. cerevisiae deletion strains, locus YEL061C, strain CIN8 (second series), hits give low values 1.01 | S. cerevisiae deletion strains, locus YER016W, strain bim1, hits give low values 1.01 | S. cerevisiae deletion strains, locus YER110C, hits give low values 1.06 | S. cerevisiae deletion strains, locus YER111C, strain swi4, hits give low values 1.01 | S. cerevisiae deletion strains, locus YER155C, strain BEM2, hits give low values 1.02 | S. cerevisiae deletion strains, locus YER167W, strain BCK2, hits give low values 0.929 | S. cerevisiae deletion strains, locus YGL078C, strain dbp3, hits give low values 0.979 | S. cerevisiae deletion strains, locus YGL167C, strain pmr1, hits give low values 1 | S. cerevisiae deletion strains, locus YGL227W, strain vid30, hits give low values 1.01 | S. cerevisiae deletion strains, locus YGL240W, strain doc1, hits give low values 0.911 | S. cerevisiae deletion strains, locus YGR078C, strain PAC10, hits give low values 0.887 | S. cerevisiae deletion strains, locus YHR013C, strain ard1, hits give low values 0.868 | S. cerevisiae deletion strains, locus YHR030C, strain SLT2, hits give low values 1.03 | S. cerevisiae deletion strains, locus YHR079C, strain IRE1 (second series), hits give low values 1.02 | S. cerevisiae deletion strains, locus YHR094C, strain hxt1, hits give low values 1.05 | S. cerevisiae deletion strains, locus YHR200W, strain rpn10, hits give low values 0.93 | S. cerevisiae deletion strains, locus YIL073C, strain SPO22, hits give low values 0.783 | S. cerevisiae deletion strains, locus YIL125W, strain kgd1, hits give low values 0.989 | S. cerevisiae deletion strains, locus YIR030C, strain dcg1, hits give low values 1 | S. cerevisiae deletion strains, locus YJL092W, strain hpr5, hits give low values 0.948 | S. cerevisiae deletion strains, locus YJL115W, strain asf1, hits give low values 0.997 | S. cerevisiae deletion strains, locus YJL134W, strain LCB3, hits give low values 1.03 | S. cerevisiae deletion strains, locus YJL154C, strain vps35, hits give low values 1.02 | S. cerevisiae deletion strains, locus YJL168C, strain set2, hits give low values 1.04 | S. cerevisiae deletion strains, locus YJL187C, strain SWE1 (second series), hits give low values 0.879 | S. cerevisiae deletion strains, locus YKL068W, hits give low values 1.02 | S. cerevisiae deletion strains, locus YKL085W, strain MDH1 (second series), hits give low values 0.983 | S. cerevisiae deletion strains, locus YKL085W, strain MDH1, hits give low values 0.983 | S. cerevisiae deletion strains, locus YKL190W, strain CNB1, hits give low values 0.929 | S. cerevisiae deletion strains, locus YKR001C, strain vps1, hits give low values 1.01 | S. cerevisiae deletion strains, locus YKR026C, strain gcn3, hits give low values 1.03 | S. cerevisiae deletion strains, locus YKR091W, strain srl3, hits give low values 1.02 | S. cerevisiae deletion strains, locus YLL041C, strain sdh2, hits give low values 0.999 | S. cerevisiae deletion strains, locus YLR058C, strain SHM2, hits give low values 0.908 | S. cerevisiae deletion strains, locus YLR102C, strain apc9, hits give low values 1.02 | S. cerevisiae deletion strains, locus YLR258W, strain gsy2, hits give low values 0.939 | S. cerevisiae deletion strains, locus YLR330W, strain CHS5, hits give low values 0.929 | S. cerevisiae deletion strains, locus YLR342W, strain FKS1, hits give low values 0.932 | S. cerevisiae deletion strains, locus YLR357W, strain rsc2, hits give low values 1.1 | S. cerevisiae deletion strains, locus YLR370C, strain arc18, hits give low values 0.993 | S. cerevisiae deletion strains, locus YLR371W, strain rom2, hits give low values 1.07 | S. cerevisiae deletion strains, locus YLR384C, strain iki3, hits give low values 1.03 | S. cerevisiae deletion strains, locus YML016C, strain PPZ1, hits give low values 0.979 | S. cerevisiae deletion strains, locus YML120C, strain ndi1, hits give low values 0.92 | S. cerevisiae deletion strains, locus YML124C, strain tub3, hits give low values 1 | S. cerevisiae deletion strains, locus YMR078C, strain ctf18, hits give low values 1.02 | S. cerevisiae deletion strains, locus YMR125W, strain sto1, hits give low values 0.971 | S. cerevisiae deletion strains, locus YMR129W, hits give low values 0.975 | S. cerevisiae deletion strains, locus YMR223W, strain ubp8, hits give low values 0.946 | S. cerevisiae deletion strains, locus YMR231W, strain pep5, hits give low values 0.989 | S. cerevisiae deletion strains, locus YMR263W, strain SAP30, hits give low values 0.976 | S. cerevisiae deletion strains, locus YMR307W, strain GAS1, hits give low values 1.11 | S. cerevisiae deletion strains, locus YNL067W, strain RPL9B, hits give low values 0.917 | S. cerevisiae deletion strains, locus YNL153C, strain GIM3, hits give low values 0.887 | S. cerevisiae deletion strains, locus YNL233W, strain BNI4, hits give low values 0.889 | S. cerevisiae deletion strains, locus YNL250W, strain rad50, hits give low values 0.947 | S. cerevisiae deletion strains, locus YNL271C, strain bni1, hits give low values 0.993 | S. cerevisiae deletion strains, locus YNL298W, strain CLA4, hits give low values 0.929 | S. cerevisiae deletion strains, locus YNL322C, strain KRE1 (second series), hits give low values 1.01 | S. cerevisiae deletion strains, locus YNR049C, strain mso1, hits give low values 1.01 | S. cerevisiae deletion strains, locus YOL006C, strain TOP1, hits give low values 0.572 | S. cerevisiae deletion strains, locus YOL012C, strain htz1 1.48 | S. cerevisiae deletion strains, locus YOR061W, strain CKA2, hits give low values 0.907 | S. cerevisiae deletion strains, locus YOR069W, strain VPS5, hits give low values 0.962 | S. cerevisiae deletion strains, locus YOR080W, strain dia2, hits give low values 0.974 | S. cerevisiae deletion strains, locus YOR106W, strain vam3, hits give low values 0.89 | S. cerevisiae deletion strains, locus YOR136W, strain idh2, hits give low values 1.01 | S. cerevisiae deletion strains, locus YOR144C, strain elg1, hits give low values 0.987 | S. cerevisiae deletion strains, locus YOR265W, strain rbl2, hits give low values 0.969 | S. cerevisiae deletion strains, locus YOR316C, strain cot1, hits give low values 1.04 | S. cerevisiae deletion strains, locus YPL240C, strain hsp82, hits give low values 1.01 | S. cerevisiae deletion strains, locus YPL241C, strain CIN2, hits give low values 1.02 | S. cerevisiae deletion strains, locus YPR119W, strain clb2, hits give low values 1.05 | S. cerevisiae deletion strains, locus YPR141C, strain kar3, hits give low values 1.06 | S. cerevisiae deletion strains, locus YPR167C, strain met16, hits give low values 0.928
